# Test results reported in PubChem BioAssay.
# Activity calls are given as the source filed them. Unless noted, the rule behind the calls is not given here.
# Columns and labels:
# [1] = compound effects on lung adenocarcinoma cell viability – A549, calcein-AM fluorescence, 48 h, basal, profiling panel (AID 1162); conditions: higher = more signal; note: test concentration not given here
# [2] = compound effects on differentiated 3T3-L1 adipocyte viability – cell-based, 3T3-L1 adipocytes, calcein-AM fluorescence, 48 h, basal, profiling panel (AID 1163); conditions: 3T3-L1 adipocytes viability, higher = more signal; note: test concentration not given here
# [3] = compound effects on hepatocellular carcinoma cell viability – HepG2, calcein-AM fluorescence, 48 h, basal, profiling panel (AID 1164); conditions: higher = more signal; note: test concentration not given here
# [4] = compound effects on multiple myeloma cell viability – MM1S, calcein-AM fluorescence, 48 h, basal, profiling panel (AID 1165); conditions: higher = more signal; note: test concentration not given here
# [5] = calcein-AM signal in unstimulated myeloma cells – cell-based, calcein-AM fluorescence, 48 h, PK04 Diversity Set, profiling panel (AID 1166); conditions: RPMI8226 myeloma viability, higher = more signal;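 note: cells grown under basal conditions without added stimulus; test concentration not given here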
# [6] = JC-1 mitochondrial signal, unstimulated HepG2 cells – cell-based, JC-1 fluorescence, 24 h, 100 nL compound, profiling panel (AID 1167); conditions: HepG2 mitochondrial potential, higher = more signal; note: test concentration not given here
# [7] = JC-1 mitochondrial signal, unstimulated adipocytes – cell-based, JC-1 fluorescence, 3T3-L1 adipocytes, 24 h, 100 nL compound, profiling panel (AID 1168); conditions: JC-1 mitochondrial fluorescence, higher = more signal, called active from +8 up or from −8 down; note: test concentration not given here
# [8] = JC-1 mitochondrial signal, unstimulated myeloma cells – cell-based, JC-1 fluorescence, RPMI8226, 24 h, 100 nL compound, profiling panel (AID 1169); conditions: JC-1 mitochondrial potential fluorescence, higher = more signal; note: test concentration not given here
# [9] = JC-1 mitochondrial signal, unstimulated MM1S myeloma – cell-based, JC-1 fluorescence, 24 h, 100 nL compound, profiling panel (AID 1170); conditions: MM1S mitochondrial potential, higher = more signal; note: test concentration not given here
# [10] = resazurin metabolic signal in A549 cells – cell-based, resazurin fluorescence, 24 h, PK04 Diversity Set, profiling panel (AID 1171); conditions: A549 viability, higher = more signal, called active from +8 up or from −8 down; note: test concentration not given here
# [11] = resazurin metabolic signal in HepG2 cells – cell-based, resazurin fluorescence, 24 h, PK04 Diversity Set, profiling panel (AID 1172); conditions: HepG2 viability, higher = more signal; note: test concentration not given here
# [12] = budding yeast growth changes without added modifier – OD600, strain BY4716, 24 h, basal condition, primary screen (AID 1173); conditions: S. cerevisiae BY4716 growth, OD600, 24 h; higher = more signal, called active from +8 up or from −8 down
# [13] = viability profiling in MM1S myeloma cells – cell-based, resazurin fluorescence, basal, 24 h, PK04 Diversity Set, profiling panel (AID 1174); conditions: higher = more signal, called active from +8 up or from −8 down; note: test concentration not given here
# [14] = molecular target: Dihydroorotate dehydrogenase (quinone), mitochondrial (Plasmodium falciparum (isolate 3D7)) (UniProt Q08210); test: inhibition of P. falciparum DHODH – biochemical, C-terminal His tag, absorbance 600 nm, primary screen (AID 1175); conditions: PfDHODH enzyme, DCIP absorbance 600 nm; higher = more signal, called active from +8 up or from −8 down;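 note: recombinant parasite enzyme with a five histidine tag at its C terminus; test concentration not given here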
# [15] = inhibition of PAO1 biofilm formation – strain PAO1, LB-PBS medium, absorbance 600 nm, primary screen (AID 1176); note: test concentration not given here; conditions: P. aeruginosa PAO1 growth/biofilm, A600, 12 h; higher = more signal
# [16] = growth modulation of vineyard yeast isolate – strain RM11-1a, OD600, basal, 24 h, primary screen (AID 1177);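 note: cultures grown under basal conditions with no added stressor; test concentration not given here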; conditions: S. cerevisiae RM11-1a growth, OD600, 24 h; higher = more signal, called active from +8 up or from −8 down
# [17] = growth of efflux-deficient E. coli DRC39 – strain DRC39, OD650, 24 h, E. coli filamentation inducers, primary screen (AID 1178);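 note: growth measured as culture turbidity by optical density at 650 nm; test concentration not given here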; conditions: E. coli DRC39 acrAB, higher = more signal, called active from +8 up or from −8 down
# [18] = growth of efflux-deficient E. coli DRC39 – strain DRC39, OD650, 48 h, E. coli filamentation inducers, primary screen (AID 1179);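 note: screen aims at cell division blockers that make cells filament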; conditions: E. coli DRC39 delta-acrAB growth, higher = more signal, called active from +8 up or from −8 down
# [19] = viability profiling in RPMI8226 myeloma cells – cell-based, resazurin fluorescence, basal, 24 h, PK04 Diversity Set, profiling panel (AID 1180); conditions: higher = more signal;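 note: RPMI8826 multiple myeloma cell line at 5000 cells per well; test concentration not given here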
# [20] = molecular target: E3 ubiquitin-protein ligase XIAP (Homo sapiens) (UniProt P98170); test: small molecules binding XIAP protein – biophysical, small-molecule microarray, fluorescence 635 nm, primary screen (AID 1181); conditions: higher = more signal;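 note: score merges 667 nm emission and signal to noise over triplicate slides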
# Chain of E3 ubiquitin-protein ligase XIAP (Homo sapiens) (P98170 whole entry, looked up): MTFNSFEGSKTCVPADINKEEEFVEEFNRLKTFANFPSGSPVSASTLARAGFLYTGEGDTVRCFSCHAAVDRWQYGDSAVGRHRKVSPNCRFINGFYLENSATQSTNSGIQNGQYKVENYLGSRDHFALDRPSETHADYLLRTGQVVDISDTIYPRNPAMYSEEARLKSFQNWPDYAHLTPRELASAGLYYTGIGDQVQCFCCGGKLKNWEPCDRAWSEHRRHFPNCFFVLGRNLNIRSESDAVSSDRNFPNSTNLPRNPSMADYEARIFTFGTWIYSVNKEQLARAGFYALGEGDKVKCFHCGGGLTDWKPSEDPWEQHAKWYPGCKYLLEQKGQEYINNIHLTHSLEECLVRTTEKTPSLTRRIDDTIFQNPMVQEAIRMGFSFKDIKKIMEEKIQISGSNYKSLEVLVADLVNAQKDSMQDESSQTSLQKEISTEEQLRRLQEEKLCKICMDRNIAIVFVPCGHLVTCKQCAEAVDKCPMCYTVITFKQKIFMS
# Chain of Dihydroorotate dehydrogenase (quinone), mitochondrial (Plasmodium falciparum (isolate 3D7)) (Q08210 whole entry, looked up): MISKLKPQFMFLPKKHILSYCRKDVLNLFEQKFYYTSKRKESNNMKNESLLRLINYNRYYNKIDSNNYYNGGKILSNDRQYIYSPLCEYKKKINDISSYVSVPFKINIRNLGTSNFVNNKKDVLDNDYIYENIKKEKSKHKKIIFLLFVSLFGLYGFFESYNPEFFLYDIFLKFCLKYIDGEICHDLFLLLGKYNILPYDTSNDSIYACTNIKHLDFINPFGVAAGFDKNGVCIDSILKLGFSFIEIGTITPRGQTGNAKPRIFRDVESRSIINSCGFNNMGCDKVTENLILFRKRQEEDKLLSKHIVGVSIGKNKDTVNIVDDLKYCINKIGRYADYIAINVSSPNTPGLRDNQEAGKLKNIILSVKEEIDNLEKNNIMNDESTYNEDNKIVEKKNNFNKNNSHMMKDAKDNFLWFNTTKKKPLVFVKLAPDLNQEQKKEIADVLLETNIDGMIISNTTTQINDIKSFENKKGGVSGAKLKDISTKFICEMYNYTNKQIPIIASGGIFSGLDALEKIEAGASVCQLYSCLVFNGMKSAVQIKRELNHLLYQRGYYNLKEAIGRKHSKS
Structure (SMILES),z-score [1],z-score [2],z-score [3],z-score [4],z-score [5],z-score [6],z-score [7],z-score [8],z-score [9],z-score [10],z-score [11],z-score [12],z-score [13],composite z-score [14],z-score [15],z-score [16],z-score [17],z-score [18],z-score [19],composite z-score [20]
O=C1O[C@H](c2ccccc2)[C@H](c2ccccc2)N2[C@H]1[C@@H](C(=O)Nc1nc3ccccc3s1)[C@]1(C(=O)Nc3ccc(C#CC4=CCCCC4)cc31)[C@H]2c1ccc(O)cc1,0.397,-0.197,0.992,-1.01,-2.01,-2.82,-0.216 (inactive),-0.886,-0.991,0.229 (inactive),0.98,-1.03 (inactive),0.306 (inactive),0.667 (inactive),0.517 (inactive),-0.286 (inactive),0.442 (inactive),0.382 (inactive),0.422,-0.13
CN(C)CCCC[C@@H]1NC(=O)[C@@H]2C[C@H](C(=O)O)[C@H](c3cccc(OCCO)c3)N2C1=O,0.0184,0.13,0.201,0.238,0.312,1.05,-0.864 (inactive),-0.804,0.174,0.593 (inactive),-0.0398,-0.79 (inactive),0.472 (inactive),-0.126 (inactive),0.808 (inactive),-0.547 (inactive),-0.175 (inactive),0.494 (inactive),0.259,-0.0398
O=C1O[C@H](c2ccccc2)[C@H](c2ccccc2)N2[C@H]1[C@@H](C(=O)N1CCCCCCC1)[C@]1(C(=O)Nc3ccc(C#CC4(O)CCCCCC4)cc31)[C@H]2c1ccccc1OCCO,-0.222,-0.107,0.703,-0.0437,-0.908,-0.175,0.64 (inactive),-0.74,-1.26,-0.152 (inactive),1.72,0.893 (inactive),-0.382 (inactive),0.195 (inactive),0.682 (inactive),2.45 (inactive),0.138 (inactive),-1.14 (inactive),-0.443,2.12
O=C(CS)NCCCCCCNC(=O)[C@@H]1C[C@@H]2C(=O)NCC(=O)N2[C@@H]1c1ccc(O)cc1,0.622,0.182,0.435,0.21,1.06,0.677,0.138 (inactive),0.391,-0.386,-0.746 (inactive),0.263,-0.185 (inactive),0.426 (inactive),-0.757 (inactive),0.171 (inactive),-1.97 (inactive),0.858 (inactive),1.62 (inactive),0.0464,-0.02
C=CCC(OC(C)=O)[C@@H]1[C@@H](N(Cc2ccc(-c3cccc(C(F)(F)F)c3)o2)C(=O)c2ccc(C)cc2)c2cc(OCCCO)ccc2N1C(=O)Cc1ccc(OC)cc1 (stereo not given in full),1.22,0.608,2.12,-0.155,0.002,3.98,0.557 (inactive),-0.245,-0.83,1.25 (inactive),0.91,-0.455 (inactive),0.104 (inactive),-1.55 (inactive),-0.194 (inactive),0.74 (inactive),0.145 (inactive),1.11 (inactive),1.11,0.0871
O=C1OCCC/C=C\[C@H]2OC34C=CCN(c5ccc6ccccc6c5)C(=O)[C@H]3N(CCCO)C(=O)[C@@H]4C12 (stereo not given in full),-0.416,1.34,0.275,0.392,-0.686,-0.36,-0.41 (inactive),-0.0534,1.37,0.252 (inactive),-0.408,0.556 (inactive),-0.104 (inactive),-0.818 (inactive),-0.636 (inactive),-1.1 (inactive),-0.0367 (inactive),-0.0547 (inactive),0.375,-0.332
CC1CC/C=C\[C@H]2OC34C=CCN(C(C)(C)C)C(=O)[C@H]3N(C(CO)C(C)C)C(=O)[C@@H]4C2C(=O)O1 (stereo not given in full),0.0643,0.385,-0.554,1.61,0.136,-0.976,-0.295 (inactive),-0.622,-0.516,-0.266 (inactive),-0.49,-0.154 (inactive),-0.34 (inactive),-6.62 (inactive),0.0251 (inactive),-0.472 (inactive),0.361 (inactive),0.338 (inactive),-0.375,0.0357
[N-]=[N+]=NCc1ccccc1[C@H]1OC(c2ccc(OCCCO)cc2)=N[C@@]1(Cc1ccccc1)C(=O)NCCN1CCOCC1,0.526,1.06,0.688,-2.51,-1.2,1.51,-0.0131 (inactive),-0.815,0.45,1.19 (inactive),0.292,-1.62 (inactive),-0.206 (inactive),-0.905 (inactive),1.26 (inactive),-0.557 (inactive),2.89 (inactive),0.763 (inactive),0.16,0.785
COc1ccc(C#Cc2ccc3c(c2)[C@]2(C(=O)N3)[C@H](C(=O)Nc3nc4ccccc4s3)[C@H]3C(=O)O[C@H](c4ccccc4)[C@H](c4ccccc4)N3[C@@H]2c2ccccc2OCCO)cc1,0.609,1.61,0.211,-0.708,-0.451,-2.79,3.69 (inactive),-1.03,-1.27,-0.801 (inactive),0.154,1.08 (inactive),0.303 (inactive),-5.43 (inactive),2.69 (inactive),1.66 (inactive),0.82 (inactive),0.413 (inactive),1.5,0.0507
C=C(C(=O)CC[C@H](OC(=O)c1ccccc1-c1ccccc1C(=O)O)c1ccccc1OCCO)C(C)C,0.301,1.72,0.255,-3.44,-2.35,-0.266,0.585 (inactive),-0.636,0.63,0.109 (inactive),0.0659,-1.04 (inactive),0.181 (inactive),-0.169 (inactive),0.108 (inactive),-0.0722 (inactive),0.88 (inactive),0.32 (inactive),-0.268,0.194
C=C[C@@H](OC)[C@H](OC(=O)Nc1ccc(OC)cc1)c1ccc(OC)c(O)c1,-0.464,0.605,-0.192,-0.0794,1.05,-0.733,0.141 (inactive),0.616,0.454,0.376 (inactive),0.358,-1.19 (inactive),-0.143 (inactive),-0.0589 (inactive),0.295 (inactive),0.445 (inactive),0.724 (inactive),0.367 (inactive),0.185,0.431
C=C(COC)/C(=C/C[C@H](OC(C)=O)c1cccc(OCCO)c1)c1cnc2ccccc2c1,0.858,1.01,0.455,-2.78,-0.114,0.713,-0.437 (inactive),0.23,-0.0946,0.127 (inactive),-0.0054,1.02 (inactive),-0.496 (inactive),-6.23 (inactive),0.0721 (inactive),1.56 (inactive),-0.901 (inactive),-0.856 (inactive),-0.58,-0.0749
CC1(C)C(=O)C(c2ccccc2)=C2CN3C(=O)N(CCc4ccccc4)C(=O)C3(Cc3ccc(F)cc3)C=C21 (stereo not given),-0.767,0.366,0.184,-1.24,-1.81,0.39,-1.91 (inactive),-0.733,-0.59,-0.745 (inactive),-1.03,0.664 (inactive),-2.18 (inactive),-0.533 (inactive),0.563 (inactive),1.11 (inactive),-0.687 (inactive),-1.01 (inactive),-0.968,-0.198
C=C/C=C/[C@@H]1C(=C)CN([C@@H](Cc2ccccc2)C(=O)OC)[C@H]1[C@@H](O)Cc1ccccc1,0.192,-0.47,0.438,-3.04,-2.15,-0.28,0.147 (inactive),-0.975,-2.24,0.663 (inactive),0.779,-1.03 (inactive),-0.196 (inactive),0.0865 (inactive),0.106 (inactive),0.774 (inactive),0.18 (inactive),-0.45 (inactive),-0.697,-0.0349
COc1ccc([Si](C)(C)[C@@H]2[C@@H](CCn3cc([C@H](O)c4ccccc4)nn3)O[C@]3(C(=O)N(c4ccccc4)c4ccccc43)[C@H]2C)cc1,-0.985,1.98,-2.22,-1.18,-3.91,1.63,0.177 (inactive),-0.973,-0.681,-2.3 (inactive),-2.07,-0.284 (inactive),-3.04 (inactive),-0.204 (inactive),1.08 (inactive),0.77 (inactive),-0.434 (inactive),-0.502 (inactive),-3.15,-0.131
COc1cc2c(cc1OC)CN(C(=O)[C@@H]1[C@H]3C(=O)O[C@H](c4ccccc4)[C@H](c4ccccc4)N3[C@H](c3ccc(O)cc3)[C@@]13C(=O)Nc1ccc(C#CCCO)cc13)CC2,-0.446,-0.423,-0.314,-0.0118,0.191,-2.29,0.0304 (inactive),-0.294,-0.492,0.156 (inactive),0.0462,1.03 (inactive),-1.22 (inactive),0.838 (inactive),1.2 (inactive),1.66 (inactive),0.437 (inactive),0.258 (inactive),-0.657,-0.269
